PubChem BioAssay AID588849 (Broad Institute, 2011)
Results with a measured potency or affinity are listed apart. Active and inactive are the calls of the source. No rule for the calls is given here.

The compounds below were run against CAAX prenyl protease 2 (Homo sapiens) (UniProt Q9Y256) (assay: inhibition of Ras-converting CAAX protease Rce1 – biochemical, yeast membranes, quenched-peptide fluorescence, cherry-pick, dose response (AID 588849)). Details: yeast membrane fractions expressing human Rce1, quenched-peptide fluorescence, 4 h; series mostly up to 10 µM.
Chain of CAAX prenyl protease 2 (Homo sapiens) (Q9Y256 whole entry, looked up): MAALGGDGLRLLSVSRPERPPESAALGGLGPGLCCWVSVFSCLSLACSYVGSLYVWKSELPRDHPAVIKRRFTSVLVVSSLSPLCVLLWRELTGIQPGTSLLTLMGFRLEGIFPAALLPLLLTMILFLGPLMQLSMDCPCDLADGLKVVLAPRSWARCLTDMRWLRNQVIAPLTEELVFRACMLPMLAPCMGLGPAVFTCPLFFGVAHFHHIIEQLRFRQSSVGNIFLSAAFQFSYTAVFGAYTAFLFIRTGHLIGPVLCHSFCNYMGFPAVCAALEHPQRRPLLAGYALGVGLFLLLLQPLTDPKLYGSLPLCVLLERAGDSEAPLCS

outcome, inactive:
CN(C)CCNc1ncnc2oc(-c3ccccc3)c(-c3ccccc3)c12
COC(C/C=C/C(=O)[C@H](C)OCc1ccccc1)OC
CCCCCCCCNC(C)C(O)c1ccc(SC(C)C)cc1 (stereo not drawn)
C/C(CC(=O)NCc1ccco1)=N\NC(=O)c1ccc([N+](=O)[O-])cc1Cl
Cc1ccc(-c2cc(C)nc3nc(N)nn23)cc1
CC(C)c1cc(=O)oc2c3c4c(cc12)CCCN4CCC3
COc1cccc2c(=O)c(C(=O)O)c[nH]c12
CCC(COC)NC(=O)CCc1nnc(Cc2cccc(C(F)(F)F)c2)o1 (stereo not drawn)
CCC(=O)Nc1cccc(NC(=S)NC(=O)c2cccs2)c1
NC(=O)[C@H]1CC2(CC(c3cccc(NC(=O)COc4ccc(Cl)cc4)c3)=NO2)CN1C(=O)C(c1ccccc1)c1ccccc1 (stereo partly drawn)
O=C(O)CCc1nc2cc(C(F)(F)F)ccc2n(Cc2ccccc2)c1=O
CCN(CC)CCCNc1cc(C)nc2cc(-c3cccs3)nn12
CC1(c2ccc(OCC#N)cc2)C=C(c2ccc(OCC#N)cc2)n2nc(C(F)(F)F)nc2N1 (stereo not drawn)
CCOC(=O)c1nnn2c1nc(N1CCOCC1)c1ccccc12
O=C(COc1ccc2ccc(=O)oc2c1)NCCc1c[nH]c2ccc(F)cc12
CC(C)c1cccc(OCC(=O)Nc2ccc(S(=O)(=O)Nc3ccccn3)cc2)c1
CC(Cc1cccs1)NC(=O)Nc1ccc([N+](=O)[O-])cc1 (stereo not drawn)
CC(C)CNC(=O)COc1cccc(C(=O)NCc2ccccc2)c1
